Shown is part of a subset that was picked to be rich in hits.
HT1080 IDH1KD tx – kills HT-1080 cells with IDH1 knockdown; HT-1080 IDH1 knockdown viability, ATP luminescence, 48 h; Potency, µM (series often up to 46.1 µM), without a hit: at the top dose activity, negative = toxicity, usual class: cytotoxic; hit rate 2% among 360,000; AID 686971;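 also: potency is read from the fitted curve at half-maximal effect; 0% = DMSO wells and -100% = cell-free medium wells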
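Knockdown cells (IDH1KD HT-1080) received compounds 2 h after plating at 750 cells/well and were kept 48 h at 37 °C in 5% FBS RPMI. A CellTiter-Glo luminescence read gave % activity for curve fitting.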
DT40 TDP1 CPT – DT40-hTDP1 cell growth loss with CPT | hit rate 12% among 420,000 | AID 686979 | Potency, µM (highest dose often 46.2 µM), for the others: top-dose activity change, negative = growth inhibition, hits mostly inhibitors | chicken DT40 Tdp1-/-;hTDP1 cells + 20 nM CPT, ATP luminescence, 48 h; also: potency is read from the fitted curve at half-maximal effect; nearly all actives have a fitted effect of over 55% in size
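Chicken DT40 Tdp1-/- cells complemented with human TDP1, 400 cells/well, exposed to compounds plus 20 nM camptothecin for at least 48 h at 37 C; viability read as ATP content by CellTiter-Glo luminescence.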
IL1B secr inh – inhibitors of inflammasome signaling (IL-1 beta secretion); hit rate 4.7% among 360,000; AID 743279; activity change, % at 57.5 µM; THP-1 LPS/ATP IL-1B secretion, AlphaLISA, 16 h; hits give low values; in the data active = activity change below about -50%; inconclusive = mostly about -30% to -49%
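Secreted IL-1B measured by AlphaLISA bead assay after 16 h compound exposure of THP-1 cells; compounds (final up to 57.5 uM) added 1 h before LPS (250 ng/mL) and ATP (1.25 mM) stimulation; lower signal means less secretion.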
HT1080-NT tox – kills 2HG-producing HT-1080-NT fibrosarcoma cells; HT-1080-NT fibrosarcoma viability, CellTiter-Glo ATP luminescence, 48 h; Potency, µM (highest dose often 46.1 µM), for inactives: top-dose activity, negative = less viability, usual class: cytotoxic; hit rate 1.6% among 360,000;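 also: NT is the 2HG producing partner of a matched IDH1 knockdown line; potency is read from the fitted curve at half-maximal effect; 0% = DMSO-treated cells and -100% = media-only wells without cells; nearly all actives have a fitted effect of over 55% in size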
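Viability by CellTiter-Glo luminescence after 48 h compound exposure at 37C of HT-1080-NT cells (750/well, RPMI, 5% FBS). % activity scaled between DMSO wells and medium-only wells, then curve-fitted and categorized by curve class.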
DT40 TDP1 no CPT – qHTS for Inhibitors of human tyrosyl-DNA phosphodiesterase 1 (TDP1): qHTS in cells in absence of CPT | DT40 Tdp1-/- hTDP1 cells, no CPT, ATP luminescence, 48 h | Potency, µM (doses to about 46.2 µM), for inactives: top-dose activity change, negative = growth inhibition, usual class: inhibitors | hit rate 15% among 420,000; also: potency is read from the fitted curve at half-maximal effect; nearly all actives have a fitted effect of over 55% in size
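A cellular qHTS used chicken DT40 cells lacking endogenous Tdp1 but carrying stably transfected human TDP1. Compounds were applied without camptothecin, and cell growth kinetics were judged by ATP-dependent luminescence after ≥48 hr.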
ALOX12 inh – inhibitors of human 12S-lipoxygenase ALOX12; P18054; purified 12hLO, xylenol orange hydroperoxide absorbance; Potency, µM (top dose mostly 108 µM), for the others: at the highest dose activity change, negative = inhibition, usual class: inhibitors; hit rate 1.1% among 580,000; also: potency is read from the fitted curve at half-maximal effect
Target sequence (P18054 whole entry, looked up): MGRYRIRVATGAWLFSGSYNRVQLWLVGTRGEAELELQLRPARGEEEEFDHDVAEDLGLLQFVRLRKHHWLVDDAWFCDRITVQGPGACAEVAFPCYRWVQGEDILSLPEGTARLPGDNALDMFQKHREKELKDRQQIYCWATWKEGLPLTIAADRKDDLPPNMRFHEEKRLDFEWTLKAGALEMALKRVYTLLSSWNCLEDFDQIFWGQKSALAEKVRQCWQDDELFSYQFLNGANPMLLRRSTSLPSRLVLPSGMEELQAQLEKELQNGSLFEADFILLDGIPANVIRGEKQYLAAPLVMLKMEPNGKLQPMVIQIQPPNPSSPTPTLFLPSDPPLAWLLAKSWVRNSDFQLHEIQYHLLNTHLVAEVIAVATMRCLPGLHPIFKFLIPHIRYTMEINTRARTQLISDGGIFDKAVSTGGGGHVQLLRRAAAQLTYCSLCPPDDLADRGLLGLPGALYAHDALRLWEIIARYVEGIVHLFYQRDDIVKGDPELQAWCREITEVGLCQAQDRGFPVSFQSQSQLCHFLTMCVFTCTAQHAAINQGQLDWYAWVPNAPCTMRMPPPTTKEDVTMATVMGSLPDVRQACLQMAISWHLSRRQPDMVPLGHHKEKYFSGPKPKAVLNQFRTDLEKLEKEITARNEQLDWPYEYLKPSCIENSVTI
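Hydroperoxide product was detected by ferrous iron/xylenol orange as the 573 to 405 nm absorbance ratio. Arachidonic acid at 40 uM (final) was turned over for 30 min at room temperature by 150 nM human 12hLO, pH 7.0 Hepes buffer, after 15 min compound preincubation.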
* = called active by the depositor; ? = inconclusive; / = no result shown; ! = not confirmed by another sample; [ ] = remark or other dose. Unless noted, calls follow the shape of the dose curve; as a rule, active = well fitted curve in the direction sought with a large enough effect; inconclusive = small, poorly fitted or top-dose-only effect, or another doubt; inactive = no such curve, though single readings can be large; an effect the other way counts as inactive or inconclusive. Unless noted, % is scaled to controls: 0 for no effect and ±100 for the full control effect.

SMILES	HT1080 IDH1KD tx	DT40 TDP1 CPT	IL1B secr inh	HT1080-NT tox	DT40 TDP1 no CPT	ALOX12 inh
CN(C#N)c1nc(Cl)nc(Nc2cccc(Cl)c2)n1	-5%	?	-91*	-2%	?	-25%
CNC(=O)C1CCC(Cn2c(=O)c3sccc3n(CC(=O)Nc3ccc(C)c(C)c3)c2=O)CC1 (configuration not stated)	/	9.2µM*	/	/	9.2µM*	?
COc1ccc2[nH]c3c(c2c1)CCN1C(=O)C(CC(=O)NCc2cccc(C(F)(F)F)c2)C[C@H](C(=O)N2CCCCC2)[C@@]31CCc1ccccc1 (some centres not stated)	0%	16µM*	?	2%	?	-35%
C/C=C/C=C/C(=O)Nc1ccc(SC)cc1	/	/	/	/	/	-3%
Cc1cc(C)c2c(N)c(C(=O)Nc3ncc(C)s3)sc2n1	?	16µM*	-19	?	18µM*	0%[57.4 µM]
CCn1cc(CN(C)C(=O)CSc2nc(-c3ccco3)cc(C(F)(F)F)n2)c(C)n1	-24%	?	8	-10%	23µM*	-11%
Cc1nc(C)n(CC(=O)N2CCCC(C(=O)c3ccc(Cl)cc3C)C2)n1 (configuration not stated)	-3%	0.41µM*	5	-1%	18µM*	-9%
Cc1cc(N2CCCCS2(=O)=O)cc(C)c1S(=O)(=O)NCc1ccccn1	/	/	/	/	/	6%
Cc1ccc(CNC(=O)c2ccc(N3CCCC3)c(NC(=O)Nc3ccc(C)cc3)c2)cc1	/	15µM*	/	/	23µM*	2%
Cc1ccccc1/[N+]([O-])=C\c1cccs1	/	/	/	/	/	76%
Cc1sc2ncn(CC(=O)N3CCN(c4ccc(Cl)cc4)CC3)c(=O)c2c1S(=O)(=O)N1CCN(c2ncccn2)CC1	/	12µM*	/	/	?	-11%
COc1ccc(OC)c(CCNc2nc3ccccc3c3nc(-c4cccnc4)nn23)c1	/	1%	/	/	?	-7%
OC(CCN1CCCCC1)(c1ccccc1)c1ccccc1	6%	?	3	3%	?	8%
Cc1ccc(C)c(N2CCN(C(=O)c3cc(-c4ccncc4)cn3C)CC2)c1	/	/	/	/	/	38%
COC(=O)C1C(=O)c2c([nH]c(C(=O)OC3CCCC3C)c2C)CC1C (configuration not stated)	0%	16µM*	-26	-5%	13µM*	-19%
Cc1ccc(N=Cc2cc(Cl)cc(Cl)c2O)nc1	-14%	?	60	0%	-24%	?
Cc1onc(-c2ccccc2Cl)c1C(=O)NC1CCCCCC1	-10%	26µM*	11	-1%	16µM*	0%
CN1CCN(Cc2ccc(-c3ccc(C(C)(C)C#N)cc3)nc2)CC1	/	/	/	/	/	20µM*
CN(C)c1ccc(-c2cccc(C3CC=CC4C3C(=O)N(Cc3ccccc3)C4c3ccc(C(F)(F)F)cc3)c2)cc1 (configuration not stated)	1%	12µM*	27	0%	23µM*	-3%
O=C(NNC(=O)c1cccc2ccccc12)c1ccc(-c2ccccc2)cc1	1%	?	-20	-1%	?	11%
COc1ccc(S(=O)(=O)N/N=c2\oc3c(OC)cccc3cc2S(=O)(=O)c2ccc(C)cc2)cc1OC	-13%	-25%	-54*	-20%	-16%	9%
COc1cc2c(=O)n(Cc3ccccc3)c(=O)n(CC(=O)NCCc3ccccc3)c2cc1OC	-24%	7.3µM*	28	-29%	15µM*	28%
CCc1sc(Nc2cccc(C)c2C)nc1-c1cc2cccc(OC)c2oc1=O	/	?	/	/	21µM*	-18%
CCCCCCn1nc(C(=O)Nc2ccc(OC)c(OC(F)F)c2)c2ccccc2c1=O	/	/	/	/	/	26%
CN(C)c1ccc(/C=C/c2cc[n+]([O-])c3ccccc23)cc1	/	-20%	/	/	-11%	/
SMILES	HT1080 IDH1KD tx	DT40 TDP1 CPT	IL1B secr inh	HT1080-NT tox	DT40 TDP1 no CPT	ALOX12 inh
O=C(O)C1(Nc2ccccc2)CCCC1	6%	6%	21	13%	1%	?
CC1CC(C)CN(Cc2ccccc2C#N)C1 (configuration not stated)	/	/	/	/	/	21%
Nc1cc(-c2ccccc2)nn1S(=O)(=O)c1ccc(F)cc1	-7%	29µM*	-14	?	15µM*	21%[57.4 µM]
CN(Cc1cccc(Cl)c1Cl)C(=O)c1ccccc1SCC(=O)N1CCCC1	-28%	12µM*	-16	?	13µM*	12%
Cc1c(C(=O)N(C)Cc2ccccc2)sc2nc(-c3ccc(F)cc3)cn12	/	?	/	/	?	8%
O=S(=O)(Cc1cc(Cl)nc(-c2ccncc2)n1)c1ccccc1	?	?	-97*	23µM*	?	-9%
CC(C)NC(=O)CCSc1nc(-c2ccc3c(c2)OCO3)cc(C(F)(F)F)n1	/	13µM*	/	/	8.2µM*	-20%
CCCSc1ncnc2c1c(-c1ccccc1)cn2-c1ccccc1OC	/	?	/	/	21µM*	-16%
Cc1cc(C(=O)CN2C(=O)C3CC=CCC3C2=O)c(C)n1-c1ccccc1 (configuration not stated)	-12%	23µM*	0	-8%	23µM*	-2%
CC(=O)Nc1cccc(NC(=O)c2cc(-c3cccnc3)nc3ccc(Cl)cc23)c1	?	?	?	?	?	18%
Cc1ccc(C)c(N2CCN(C(=O)c3ccc4nc(-c5ccco5)c(-c5ccco5)nc4c3)CC2)c1	?	?	?	?	23µM*	?
CCOC(=O)C(C)Sc1nc2c(cnn2-c2ccc(F)cc2)c(=O)[nH]1 (configuration not stated)	-7%	21µM*	75	-10%	?	12%
Cc1ccc(NC(=O)Cn2c(=O)c3c(ncn3Cc3ccccc3)n(Cc3ccccc3)c2=O)c(F)c1	/	/	/	/	/	-37%
O=C(/C=C/c1cccnc1)/C=C/c1cccnc1	3.3µM*	1µM*	-93*	4.1µM*	0.58µM*	3%
CC(C)(C)OC(=O)N[C@@H](Cc1ccccc1)c1nnc(S(=O)(=O)Cc2ccccc2)o1	/	/	/	/	/	4%
O=C(N/N=C/c1ccccc1OCc1ccccc1Cl)c1cccnc1	-2%	?	49	?	23µM*	23%
CCCCN1C(=O)C(O)(CC(=O)c2cc(C(C)C)ccc2C)c2ccccc21 (configuration not stated)	/	/	/	/	/	7%
COCc1c(C(=O)NCCc2ccc(OC(F)F)cc2)oc2ccccc12	-1%	13µM*	-8	-5%	12µM*	3%
